According to PubChem BioAssay (EPA / NIEHS):
Where a structure was tested more than once in an assay, its records may differ in their call. Activity calls are given as the source filed them. How the source made its calls: active means hit-call score of the fitted dose curve at least 0.9, where 1 is the maximum; inactive means score below 0.9.

Experiments:
[1] = read-out: Intercellular Adhesion Molecule 1 (ICAM1), ICAM1 (gene 3383); assay: BSK_KF3CT_ICAM1: BioMAP Diversity Plus: KF3CT Assay for Intercellular Adhesion Molecule 1 (ICAM1) Biomarker Activity (AID 2283067); conditions: primary human keratinocytes with fibroblasts; actives raise or lower the signal
Procedure, shortened: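 Dose the keratinocyte/fibroblast co-culture, wait 24 h, measure ICAM-1 by ELISA, then fit increases or decreases against DMSO. Cytotoxicity is checked in parallel cultures by SRB total-protein staining.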

[2] = read-out: Interferon-gamma inducible Protein 10 (IP10), CXCL10 (gene 3627); assay: BSK_KF3CT_IP10: BioMAP Diversity Plus: KF3CT Assay for Interferon-gamma inducible Protein 10 (IP10) Biomarker Activity (AID 2283068); conditions: primary human keratinocytes with fibroblasts; actives raise or lower the signal
Procedure, shortened: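 Signal is secreted/surface IP-10 by ELISA in a human primary skin co-culture of keratinocytes and foreskin fibroblasts, taken 24 h post-dosing; DMSO served as negative control.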

[3] = BSK_KF3CT_SRB: Viability Assessment in the BioMAP Diversity Plus: KF3CT Assay (AID 2283069); conditions: primary human keratinocytes with fibroblasts;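 further: fitted for both signal gain and loss against DMSO baseline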
Procedure, shortened: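 Human primary keratinocyte plus foreskin fibroblast co-culture exposed to chemicals for 24 h. Total protein measured by 0.1% sulforhodamine B staining after 10% TCA fixation, read at 560 nm; bidirectional fitting versus DMSO baseline.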

[4] = read-out: TIMP metallopeptidase inhibitor 2 (TIMP2), TIMP2 (gene 7077); assay: BSK_KF3CT_TIMP2: BioMAP Diversity Plus: KF3CT Assay for TIMP metallopeptidase inhibitor 2 (TIMP2) Biomarker Activity (AID 2283071); conditions: primary human keratinocytes with fibroblasts; actives raise or lower the signal
Procedure, shortened: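 Keratinocyte–fibroblast co-culture, 24 h exposure; TIMP-2 ELISA, DMSO-normalised bidirectional fit. Parallel SRB (0.1%, TCA-fixed, 560 nm) total-protein staining gauges cytotoxicity.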

[5] = read-out: C-C motif chemokine 2 (Homo sapiens) (UniProt P13500); assay: BSK_KF3CT_MCP1: BioMAP Diversity Plus: KF3CT Assay for Monocyte Chemoattractant Protein 1 (MCP1/CCL2) Biomarker Activity (AID 2283073); conditions: primary human keratinocytes with fibroblasts; actives raise or lower the signal
Procedure, shortened: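 Keratinocytes and foreskin fibroblasts were co-cultured, dosed with chemical, and sampled 24 h later. MCP-1 was quantified by ELISA, and the endpoint was analyzed with bidirectional fitting using DMSO as negative control.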

[6] = read-out: urokinase plasminogen activator (uPA), PLAU (gene 5328); assay: BSK_KF3CT_uPA: BioMAP Diversity Plus: KF3CT Assay for urokinase plasminogen activator (uPA) Biomarker Activity (AID 2283075); conditions: primary human keratinocytes with fibroblasts; actives raise or lower the signal
Procedure, shortened: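 Human keratinocyte plus foreskin fibroblast primary co-culture exposed to chemical for 24 h. uPA levels were quantified by ELISA, and activity was fitted bidirectionally against a DMSO negative-control baseline.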

CD40, CD40 (gene 958) = assay: BSK_LPS_CD40: BioMAP Diversity Plus: LPS Assay for CD40 Biomarker Activity (AID 2283076); conditions: primary human HUVEC with PBMC; actives raise or lower the signal
Procedure, shortened: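 CD40 signal, measured by ELISA, is fitted in both directions relative to DMSO vehicle. The system is an LPS-driven human vascular primary co-culture of endothelial cells and PBMC, sampled 24 h after compound addition.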

[7] = read-out: E-selectin (Homo sapiens) (UniProt P16581); assay: BSK_LPS_Eselectin: BioMAP Diversity Plus: LPS Assay for Eselectin Biomarker Activity (AID 2283077); conditions: primary human HUVEC with PBMC; actives raise or lower the signal
Procedure, shortened: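 Signal of E-selectin, detected by ELISA, served as the endpoint; cells were umbilical vein endothelium with PBMC, read 24 h after treatment. DMSO defined baseline, and both increases and decreases were fitted.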

[8] = read-out: Interleukin-8 (IL8), CXCL8 (gene 3576); assay: BSK_LPS_IL8: BioMAP Diversity Plus: LPS Assay for Interleukin-8 (IL8) Biomarker Activity (AID 2283078); conditions: primary human HUVEC with PBMC; actives raise or lower the signal
Procedure, shortened: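 Endothelial cells and PBMC from human donors are co-cultured, treated with chemicals and LPS, then assayed for IL-8 by ELISA after 24 h. Parallel SRB staining (0.1% SRB after 10% TCA fixation, 560 nm) flags cytotoxicity.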

[9] = BSK_LPS_SRB: Viability Assessment in the BioMAP Diversity Plus: LPS Assay (AID 2283079); conditions: primary human HUVEC with PBMC;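 further: total protein by sulforhodamine B absorbance as a cytotoxicity measure; measured one day after compound addition; fitted in both directions against DMSO so loss or gain of signal counts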
Procedure, shortened: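 Overt cytotoxicity was gauged by sulforhodamine B total-protein staining in a primary human vascular endothelial and mononuclear cell co-culture 24 h post-dosing. Activity was fitted in both directions relative to DMSO.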

Measured: AC50

E-selectin (Homo sapiens), sequence (P16581 whole entry, looked up): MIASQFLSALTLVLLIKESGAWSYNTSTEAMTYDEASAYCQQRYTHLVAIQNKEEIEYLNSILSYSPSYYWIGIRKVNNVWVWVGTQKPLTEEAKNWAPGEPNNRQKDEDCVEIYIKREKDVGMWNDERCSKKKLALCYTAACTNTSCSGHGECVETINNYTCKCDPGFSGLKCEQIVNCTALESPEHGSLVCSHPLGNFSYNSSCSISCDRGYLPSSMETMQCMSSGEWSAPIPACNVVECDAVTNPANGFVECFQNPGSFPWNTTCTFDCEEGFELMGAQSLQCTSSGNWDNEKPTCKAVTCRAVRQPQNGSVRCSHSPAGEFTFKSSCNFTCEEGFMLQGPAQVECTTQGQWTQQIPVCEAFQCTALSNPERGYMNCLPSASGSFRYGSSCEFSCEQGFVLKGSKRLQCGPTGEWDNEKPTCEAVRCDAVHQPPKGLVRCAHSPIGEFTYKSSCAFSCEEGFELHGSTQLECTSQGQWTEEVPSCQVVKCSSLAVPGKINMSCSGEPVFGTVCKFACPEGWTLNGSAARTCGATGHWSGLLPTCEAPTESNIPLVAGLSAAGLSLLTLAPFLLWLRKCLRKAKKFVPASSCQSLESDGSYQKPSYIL

O=C(c1ccc(O)cc1)c1ccc(O)cc1O
inactive: all assays above

CN1C(=O)N(C)C(O)C1O (stereo not drawn)
inactive: [1] | [2] | [3] | [4] | [5] | [6] | CD40, CD40 (gene 958) | [7] | [8] | [9]
active: CD40, CD40 (gene 958) 1.5 µM

O=C(Nc1ccccc1SSc1ccccc1NC(=O)c1ccccc1)c1ccccc1
active: CD40, CD40 (gene 958) 4.75 µM | [8] 5.19 µM | [9] 5.31 µM
inactive: all other assays above

CCCCCCCCCCCCCCCC[N+](C)(C)CC
active: [1] 4.6 µM | [2] 2.96 µM | [3] 5.14 µM | [4] 2.15 µM | [5] 6.3 µM | [6] 7.22 µM | CD40, CD40 (gene 958) 3.07 µM | [7] 5.7 µM | [8] 8.09 µM | [9] 1.62 µM

CCCCCCCCc1ccc(Nc2ccc(CCCCCCCC)cc2)cc1
inactive: all assays above

S=C(NC1CCCCC1)NC1CCCCC1
inactive: all assays above

CC1OC1C1CCC2(C)OC2C1 (stereo not drawn)
inactive: all assays above

O=C1CCCN1CCO
inactive: all assays above

CO[Si](OC)(OC)c1ccccc1
inactive: all assays above

CC(C)(c1cc(Br)c(OCCO)c(Br)c1)c1cc(Br)c(OCCO)c(Br)c1
active: [1] 16.2 µM | [2] 9.81 µM | [3] 9.41 µM | [4] 16.2 µM | [5] 16.2 µM | [6] 16.2 µM | CD40, CD40 (gene 958) 11.9 µM | [9] 16.2 µM
inactive: [7] | [8]

CCCCC/C=C\C/C=C\CCCCCCCC(=O)OC
active: [1] 31.4 µM | [2] 29 µM | [3] 31 µM | [4] 30 µM | [5] 28.7 µM | [6] 30.8 µM | CD40, CD40 (gene 958) 20 µM | [7] 36.5 µM | [8] 29.5 µM
inactive: [9]

O=Nc1ccc(O)cc1
inactive: all assays above

C=CCOc1c(Br)cc(Br)cc1Br
inactive: CD40, CD40 (gene 958) | [7] | [8] | [9]
active: [1] 30.7 µM | [2] 38.9 µM | [3] 27.8 µM | [4] 11.4 µM | [5] 12.2 µM | [6] 28.6 µM

O=C(Cl)c1cc(C(=O)Cl)cc(C(=O)Cl)c1
active: [1] 30.8 µM | [2] 35 µM | [3] 33.2 µM | [4] 25.2 µM | [5] 30.1 µM | [6] 30.9 µM | CD40, CD40 (gene 958) 15.2 µM | [7] 31.2 µM | [8] 28.8 µM | [9] 30.5 µM

c1ccc2c(c1)ccc1cc3c(ccc4ccccc43)cc12
inactive: [1] | [2] | [3] | [4] | [5] | [6] | CD40, CD40 (gene 958) | [7] | [8] | [9]
active: [4] 3.59 µM | [8] 1.84 µM

CCCCNc1ccc(NCCCC)c2c1C(=O)c1ccccc1C2=O
inactive: all assays above

CCO[Si](C)(OCC)OCC
inactive: all assays above

C=C[Si](OC(C)=O)(OC(C)=O)OC(C)=O
inactive: all assays above
